Growth data for 39 compounds are collected here from PubChem BioAssay (NCI).

This is part of a sample that, as a whole, favours compounds with a hit. Of some 83,000 tested, about 20% had one in any assay.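 In brief: 96-well plates, 48 h treatment, single concentration, percent growth endpoint.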 Values without a mark were called inactive. Activity calls are given as the source filed them. Rule for the calls: active = growth percent below 10; inactive = the rest.

This test has as its system OVCAR-3 ovarian. The test is described as follows: NCI-60 one-dose screen, 48 h (100 = growth as untreated, 0 = no growth, -100 = all killed). The following applies: 10 µM unless noted.
`ClC(Cl)c1nc(-c2cccs2)n2nc(-c3ccccc3)cc2n1`: the growth was -37.4% (active). For `O=C(COc1ccc(C2SCC(=O)N2c2ccccc2)cc1)c1ccccc1` (centres undefined) the value was 116%; for `c1ccc(-c2n(Cc3ccc4ccccc4c3)c3c4ccccc4c4ccccc4c3[n+]2Cc2ccc3ccccc3c2)cc1`, -90.8% (active); for `O=C1[C@@H]2Cc3c([nH]c4ccccc34)[C@H](c3c(Cl)cccc3Cl)N2C(=O)CN1C1CCN(Cc2c(F)cccc2F)CC1`, 113%. With `NCCN1CCN(c2nc(-c3ccccc3)nc3nc(-c4ccccc4)oc23)CC1`, the growth was -78.6% (active). For `C/C(=C(/C)C1CC1CCN(C(=O)c1ccccn1)S(=O)(=O)c1ccc(C)cc1)C1CCCCC1` (centres undefined) the value was 108%; for `Cc1nn(-c2ccccc2)cc1/C=N/Nc1nc(Nc2ccccc2)nc(Nc2ccc(S(N)(=O)=O)cc2)n1`, -31.1% (active). For `Brc1cccc(/C=N/Nc2nc(N/N=C/c3cccc(Br)c3)nc(N3CCOCC3)n2)c1` the value was 42.4%; for `COc1cc(/C=C2\SC(=O)NC2=O)ccc1OCC(=O)Nc1ccc(C(=O)/C=C/c2cc3ccccc3nc2Cl)cc1`, 104%; for `O=c1oc2ccc(-c3ccc(F)cc3F)cc2c(=O)n1-c1ccc(F)c(F)c1`, 5.59% (active). The figure for `CC[C@@](C)(NC(=O)C(C)(C)NC(=O)[C@@H](NC(=O)[C@@H]1CCCN1C(=O)C(C)(C)NC(=O)[C@H](CC(C)C)NC(=O)CNC(=O)C(C)(C)NC(=O)[C@@H](NC(=O)C(C)(C)NC(=O)[C@H](CCC(N)=O)NC(=O)[C@H](C)NC(=O)C(C)(C)NC(=O)[C@H](C)NC(=O)C(C)(C)NC(=O)[C@@H]1CCCN1C(=O)C(C)(C)NC(C)=O)C(C)C)C(C)C)C(=O)N[C@@H](CCC(N)=O)C(=O)N[C@@H](CCC(N)=O)C(=O)N[C@H](CO)Cc1ccccc1` is 14.6% [4.25 µM]; for `O=C(/C=C/c1cn(-c2ccccc2)nc1-c1ccc(Cl)cc1)c1cc2ccccc2oc1=O` it is 82.8%.

As to `CCN1C(=O)N(CC)C2SC(N/N=C/c3ccc(OC)cc3)=NC21` (centres undefined), the growth was -13.1% (active). Turning to `O=C(O)c1ccc(-n2cc(CNc3ccc(F)cc3)c(-c3ccc(C(F)(F)F)cc3)n2)cc1`, the growth was 84.1%. For `COc1cc(/C=C/C(=O)c2ccc(NC(=O)COc3cccc4cccnc34)cc2)cc(OC)c1OC`, the growth was 47.9%.

As for `COc1cc(CNC(=O)Cc2ccccc2[N+](=O)[O-])ccc1OCC(=O)NO`, the growth was 126%. The figure for `Oc1ccc(CSc2nnc(-c3cnccn3)o2)c2cccnc12` is 11.9%; for `O=C(NCCCNc1cc(-c2cn(-c3ccccc3)nc2-c2cccc(O)c2)ccn1)Nc1ccc(F)cc1` it is 28.4%.

On to `COc1ccc(-c2nn(-c3ccccc3)cc2/C=C/C(=O)c2ccc(NC(=O)CCCCCCC(=O)NO)cc2)cc1`, for which the growth was 96.2%. For `O=C1[C@H]2Cc3c([nH]c4ccccc34)[C@@H](c3c(Cl)cccc3Cl)N2C(=O)CN1C1CCN(Cc2ccccc2)CC1` the value was 109%; for `COc1cccc(/C=C/C(=O)c2ccc(NC(=O)COc3cccc4cccnc34)cc2)c1`, 102%; for `CCCC(=O)NC(c1cccnc1)c1cc(Cl)c2cccnc2c1O` (centres undefined), 19.7%.

For the compound `C/C(=N/Nc1nc(N/N=C(/C)c2ccc([N+](=O)[O-])cc2)nc(N2CCOCC2)n1)c1ccc([N+](=O)[O-])cc1`, the growth was 88.4%. The figure for `Oc1ccc(CSc2nnc(-c3cnccn3)n2-c2ccccc2)c2cccnc12` is 14.8%; for `CCOC(=O)C1=C(C)Nc2nc3ccccc3n2C1c1ccccc1` (centres undefined) it is 90.9%. On to `Oc1ccc(CSc2nnc(-c3ccc(Br)cc3)o2)c2cccnc12`, for which the growth is 27.4%. Take `CNC(=O)c1cc(N2CCc3cc(NC(=O)Nc4ccc(Cl)c(Cl)c4)ccc32)ccn1`: the growth was 105%. As for `COc1cc2cc(Oc3ccc(NC(=O)Nc4cc(C(F)(F)F)cc(C(F)(F)F)c4)cc3)c(C)nc2cc1OCCN(C)C`, the growth was 120%.

`Cc1cc(O)c(=O)cc2c1C[C@H]1CC(C)(C)/C=C/C[C@]3(C)Oc4cc(=O)c(O)cc(C)c4C[C@H]3C[C@H](O)[C@@]1(C)O2`: the growth was 14.5%.

In the case of `COc1ccc(-c2nnc(SCc3ccc(O)c4ncccc34)n2-c2ccccc2)cc1`, the growth was 8.67% (active). `O=C(CCCCCCN1CC(=O)N2[C@@H](c3ccc(Cl)c(F)c3)c3[nH]c4ccccc4c3C[C@H]2C1=O)NO`: the growth was 83.6%. Consider `Oc1ccc(CSc2nnc(-c3ccccc3)n2-c2ccccc2)c2cccnc12`, for which the growth is 6.38% (active). `Cc1ccc(NC(=O)c2ccc(CN3CCN(C)CC3)c(C(F)(F)F)c2)cc1Oc1ccc(-c2[nH]nc3ncnc(N)c23)cc1`: the growth is 113%. Take `CC(c1ccccc1)N1C(=O)/C(=C/c2csc(C#N)n2)SC1=S` (centres undefined): the growth is 55.5%.

On to `O=C(COc1ccc(C2SCC(=O)N2c2ccc(F)cc2)cc1)c1ccccc1` (centres undefined), for which the growth was 114%. For `COc1ccc(-c2nnc(SCc3ccc(O)c4ncccc34)o2)cc1` the value was 21.6%; for `O=c1[nH]c(CNc2ccc(NCc3c(-c4ccccc4)no[n+]3[O-])cc2)nc2c1cnn2-c1ccccc1`, 94.4%.

Take `COc1ccc(N)cc1C(=O)Nc1cccc(-c2cc(=O)c3c(OC)c(OC)c(OC)cc3o2)c1`: the growth was 65.5%. For `CCCC(=O)NC(c1cccnc1)c1cc(C(C)=O)c2cccnc2c1O` (centres undefined) the value was 17.1%.
